Results on 17 molecules are retold here after PubChem BioAssay (EPA / NIEHS).

Several values for one entry are separate records, joined by “and”; a condition that tells them apart may be missing. Equal entries are not always repeated. Some compounds were tested as several samples or in several runs, with calls that do not always agree. Activity calls are given as the source filed them. Rule for the calls: active = hit-call score of the fitted dose curve at least 0.9, where 1 is the maximum; inactive = score below 0.9.

Read-out in assay [1]: Macrophage colony-stimulating factor (MCSF), CSF1 (gene 1435)
Put plainly: BSK_hDFCGF_MCSF: BioMAP Diversity Plus: hDFCGF Assay for Macrophage colony-stimulating factor (MCSF) Biomarker Activity (AID 2283060). As to conditions: primary human foreskin fibroblasts; actives raise or lower the signal. Put shortly: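 fibroblasts (human foreskin, primary), 24 h post-dose; M-CSF by ELISA; bidirectional fit, DMSO = baseline.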

Assay [2] in a line: BSK_hDFCGF_SRB: Viability Assessment in the BioMAP Diversity Plus: hDFCGF Assay (AID 2283061).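 Note: cells exposed to compound for 24 h before the read.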 The note with it: primary human foreskin fibroblasts. In a few lines:
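SRB-based viability read on primary human skin fibroblasts at 24 h: TCA fixation, 0.1% dye, 560 nm. Gain or loss of signal is fitted against the DMSO negative control.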

Read-out in assay [3]: TIMP metallopeptidase inhibitor 1 (TIMP1), TIMP1 (gene 7076)
The assay is described as follows: BSK_hDFCGF_TIMP1: BioMAP Diversity Plus: hDFCGF Assay for TIMP metallopeptidase inhibitor 1 (TIMP1) Biomarker Activity (AID 2283062). As to conditions: primary human foreskin fibroblasts; actives raise or lower the signal. In a few lines:
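Bidirectional curve fitting against DMSO baseline yielded this endpoint, based on ELISA detection of TIMP-1 in primary human foreskin fibroblasts exposed to compound for 24 h.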

Read-out in assay [4]: Monokine induced gamma interferon (MIG), CXCL9 (gene 4283)
Put plainly: BSK_hDFCGF_MIG: BioMAP Diversity Plus: hDFCGF Assay for Monokine induced gamma interferon (MIG) Biomarker Activity (AID 2283063). As to conditions: primary human foreskin fibroblasts; actives raise or lower the signal. Put shortly: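 Endpoint derived by bidirectional fitting relative to DMSO; MIG quantified via ELISA in primary human foreskin fibroblasts harvested 24 h after dosing.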

Read-out in assay [5]: Matrix Metallopeptidase 1 (MMP1), MMP1 (gene 4312)
The assay is described as follows: BSK_hDFCGF_MMP1: BioMAP Diversity Plus: hDFCGF Assay for Matrix Metallopeptidase 1 (MMP1) Biomarker Activity (AID 2283064). As to conditions: primary human foreskin fibroblasts; actives raise or lower the signal. Put shortly: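 Primary human foreskin fibroblasts exposed to chemicals for 24 h; MMP1 measured by ELISA. Cytotoxicity tracked by SRB staining in parallel cultures; bidirectional fit relative to DMSO.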

Read-out in assay [6]: Vascular cell adhesion molecule 1 (VCAM1), VCAM1 (gene 7412)
Put plainly: BSK_hDFCGF_VCAM1: BioMAP Diversity Plus: hDFCGF Assay for Vascular cell adhesion molecule 1 (VCAM1) Biomarker Activity (AID 2283065).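 For AC50: VCAM-1 protein level quantified by ELISA after 24 h chemical exposure.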 As to conditions: primary human foreskin fibroblasts; actives raise or lower the signal. In a few lines: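 Measured after 24 h chemical treatment of primary human skin fibroblasts, VCAM-1 was detected by ELISA and concentration-response analysed in both directions versus DMSO vehicle.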

Read-out in assay [7]: Plasminogen activator inhibitor-1 (PAI1), SERPINE1 (gene 5054)
The assay is described as follows: BSK_hDFCGF_PAI1: BioMAP Diversity Plus: hDFCGF Assay for Plasminogen activator inhibitor-1 (PAI1) Biomarker Activity (AID 2283066). The note with it: primary human foreskin fibroblasts; actives raise or lower the signal. Put shortly:
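Human foreskin fibroblasts in the hDFCGF system were dosed with compound for 24 h; PAI-1 was quantified by ELISA. Bidirectional curve fitting used DMSO as negative control and baseline.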

Read-out in assay [8]: Intercellular Adhesion Molecule 1 (ICAM1), ICAM1 (gene 3383)
The assay is described as follows: BSK_KF3CT_ICAM1: BioMAP Diversity Plus: KF3CT Assay for Intercellular Adhesion Molecule 1 (ICAM1) Biomarker Activity (AID 2283067). The note with it: primary human keratinocytes with fibroblasts; actives raise or lower the signal. Put shortly:
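Bidirectional curve fitting against a DMSO baseline was applied to ICAM-1 ELISA signal from primary human skin co-cultures harvested 24 h after treatment, with SRB staining of parallel wells for overt cytotoxicity.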

Read-out in assay [9]: Interferon-gamma inducible Protein 10 (IP10), CXCL10 (gene 3627)
Put plainly: BSK_KF3CT_IP10: BioMAP Diversity Plus: KF3CT Assay for Interferon-gamma inducible Protein 10 (IP10) Biomarker Activity (AID 2283068). As to conditions: primary human keratinocytes with fibroblasts; actives raise or lower the signal. In a few lines: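 KF3CT co-culture (keratinocytes + foreskin fibroblasts), 24 h compound, IP-10 by ELISA; bidirectional fit vs DMSO baseline.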

Assay [10] is described as follows: BSK_KF3CT_SRB: Viability Assessment in the BioMAP Diversity Plus: KF3CT Assay (AID 2283069).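 Note: total protein by sulforhodamine B staining as a cytotoxicity measure; read 24 h after compound addition; fitted for both signal gain and loss against DMSO baseline.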 The note with it: primary human keratinocytes with fibroblasts. In a few lines: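 Human keratinocyte and foreskin fibroblast co-culture exposed to chemical for 24 h. Total protein measured in parallel cultures by 0.1% sulforhodamine B staining after 10% TCA fixation, read at 560 nm; bidirectional fit relative to DMSO.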

On to `C=CC(=O)OCC(F)(F)C(F)(F)C(F)(F)C(F)(F)C(F)(F)C(F)(F)C(F)(F)F`, for which the result in assay [1], in assay [2], in assay [3], in assay [4], in assay [5] and in [6] was inactive. Further, the outcome in [7], in [8], in [9] and in assay [10] was inactive.
As for `FC1CC(F)(F)C(F)(F)C1(F)F` (stereo not given), the outcome in assay [1], in [2], in [3], in assay [4], in assay [5] and in assay [6] was inactive. Besides, the outcome in assay [7], in assay [8], in assay [9] and in [10] was inactive. The AC50 in assay [2] was 21.1 µM (active).
As to `FC(F)(Br)C(F)(F)C(F)(F)C(F)(F)C(F)(F)C(F)(F)Br`, the outcome in assay [1], in [2], in [3], in assay [4], in [5] and in assay [6] was inactive. In addition, the outcome in assay [7], in [8], in assay [9] and in assay [10] was inactive.
Take `FC(F)(I)C(F)(F)C(F)(F)C(F)(F)I`: the AC50 in [1] was 51.1 µM (active) and 47.7 µM (active) and 58.5 µM (active); in assay [2], 46.3 µM (active) and 52.7 µM (active) and 54 µM (active); in [3] it was 45.3 µM (active) and 46.7 µM (active) and 47.2 µM (active); in assay [4], 50.1 µM (active) and 46 µM (active) and 54.4 µM (active); in assay [5] it was 56.1 µM (active) and 47.6 µM (active) and 46.9 µM (active); in [6], 50.3 µM (active) and 57.2 µM (active) and 46.4 µM (active). For the same molecule, the AC50 in assay [7] is 45.1 µM (active) and 50.2 µM (active) and 44.9 µM (active); in assay [8], 45.5 µM (active) and 46.4 µM (active) and 46.6 µM (active); in [9] it was 52.2 µM (active) and 58.4 µM (active) and 56.6 µM (active); in assay [10], 52.6 µM (active) and 51.1 µM (active) and 58.7 µM (active).
With `FC(F)(F)C(F)(F)C(F)(F)C(F)(F)C(F)(F)C(F)(F)C(F)(F)Br`, the result in assay [1], in assay [2], in assay [3], in assay [4], in assay [5] and in assay [6] was inactive. The outcome in assay [7], in assay [8], in assay [9] and in [10] was inactive.
Turning to `O=C(O)C(F)(OC(F)(F)C(F)(OC(F)(F)C(F)(F)C(F)(F)F)C(F)(F)F)C(F)(F)F` (stereo not given), the result in [1], in assay [2], in assay [3], in assay [4], in assay [5] and in [6] was inactive. In addition, the outcome in assay [7], in assay [8], in [9] and in [10] was inactive.
For `N=C(N)C(F)(F)C(F)(F)C(F)(F)C(F)(F)C(F)(F)C(F)(F)C(F)(F)F`, the concentration at half-maximal activity (AC50) was 40.9 µM (active) and 37.2 µM (active) in assay [1]; 54.4 µM (active) in [2]; 46 µM (active) in [4]; 30 µM (active) and 18 µM (active) in assay [6]; 55.3 µM (active) and 54.2 µM (active) in assay [7]. Moreover, the result in assay [2], in assay [3], in assay [4], in [5], in [8] and in assay [9] was inactive. Further, the result in assay [10] was inactive.
On to `OCC(F)(F)C(F)(F)C(F)(F)C(F)(F)C(F)(F)C(F)(F)F`, for which the AC50 in [1] is 48.6 µM (active) and 49.4 µM (active); in assay [2], 45.4 µM (active); in [5], 49.3 µM (active); in [6] it was 54.6 µM (active) and 46 µM (active); in assay [7], 47.6 µM (active). Moreover, the outcome in assay [2], in assay [3], in [4], in assay [5], in [7] and in assay [8] was inactive. Further, the result in assay [9] and in assay [10] was inactive.
On to `C=C(C)C(=O)OCC(F)(F)C(F)(F)C(F)(F)F`, for which the outcome in assay [1], in [2], in [3], in assay [4], in assay [5] and in [6] was inactive. For the same molecule, the result in assay [7], in assay [8], in assay [9] and in [10] was inactive.
For `O=S(=O)(OCCOC(F)(F)F)C(F)(F)F`, the result in [1], in [2], in assay [3], in [4], in [5] and in assay [6] was inactive. Moreover, the outcome in [7], in [8], in assay [9] and in assay [10] was inactive.
Turning to `COC(=O)CCC(F)(F)C(F)(F)C(F)(F)C(F)(F)F`, the result in assay [1], in assay [2], in assay [3], in assay [4], in [5] and in assay [6] was inactive. Further, the outcome in [7], in assay [8], in assay [9] and in assay [10] was inactive. Moreover, the AC50 in [2] was 30 µM (active).
As for `Nc1ccc([N+](=O)[O-])cc1O`, the outcome in assay [1], in assay [2], in assay [3], in assay [4], in assay [5] and in assay [6] was inactive. Also, the result in assay [7], in [8], in assay [9] and in assay [10] was inactive.
For `C#C[C@]1(O)CC[C@H]2[C@@H]3CCc4cc(OC)ccc4[C@H]3CC[C@@]21C`, the outcome in assay [1], in assay [2], in [3], in assay [4], in [5] and in assay [6] was inactive. Further, the outcome in assay [8], in assay [9] and in [10] was inactive. The AC50 in assay [7] was 0.016 µM (active).
For `OCC(F)(F)C(F)(F)C(F)(F)C(F)F`, the result in assay [1], in assay [2], in assay [3], in [4], in assay [5] and in assay [6] was inactive. Further, the outcome in [7], in assay [8], in assay [9] and in assay [10] was inactive. Also, in assay [7], the AC50 is 1.98 µM (active).
With `O=C(O)C(F)(F)C(F)(F)C(F)(F)C(F)(F)C(F)(F)C(F)(F)C(F)(F)C(F)(F)C(F)(F)C(F)F`, the concentration at half-maximal activity (AC50) in assay [1] was 11 µM (active); in assay [2], 54 µM (active) and 7.25 µM (active); in assay [4], 9.87 µM (active) and 5.95 µM (active); in assay [6], 15.3 µM (active) and 5.95 µM (active); in assay [7], 45.6 µM (active) and 46 µM (active); in assay [9] it was 27.6 µM (active) and 23.7 µM (active). Moreover, the AC50 in assay [10] is 52.4 µM (active) and 49.3 µM (active). For the same molecule, the result in [1], in assay [3], in assay [5] and in [8] was inactive.
Take `CCO[Si](CCC(F)(F)C(F)(F)C(F)(F)C(F)(F)C(F)(F)C(F)(F)F)(OCC)OCC`: the outcome in assay [1], in [2], in assay [3], in assay [4], in assay [5] and in assay [6] was inactive. In addition, the result in [7], in [8], in [9] and in assay [10] was inactive.
Regarding `O=C(Cl)C(F)(F)C(F)(F)C(F)(F)C(F)(F)C(F)(F)C(F)(F)C(F)(F)C(F)(F)F`, the outcome in [1], in assay [3], in assay [5], in [8], in assay [9] and in assay [10] was inactive. The AC50 is 8.08 µM (active) and 15.7 µM (active) and 10.9 µM (active) in assay [2]; 21.7 µM (active) and 44.1 µM (active) and 30 µM (active) in assay [4]; 50.4 µM (active) and 47.9 µM (active) and 47 µM (active) in assay [6]; 47.5 µM (active) and 48.5 µM (active) and 54.6 µM (active) in assay [7]; 20.3 µM (active) and 30 µM (active) in [9].

For orientation: AC50 means the midpoint of the concentration-response curve, whichever way the signal moves.
